In PubChem BioAssay:
The source made the active and inactive calls.

How the values were obtained:
[1] = test system: Plasmodium falciparum Sir2 (PF13_0152, Sir2A); test: Plasmodium falciparum Sir2A binding compounds – biochemical, small-molecule microarray, 635 nm fluorescence, primary screen (AID 1098); conditions: fluorescence 635 nm, higher = more signal;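 note: score merges spot fluorescence intensity with its signal-to-noise ratio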
[2] = probe aDKK1 binding to arrayed compounds – biochemical, biotinylated probe, 635/667 nm fluorescence, primary screen (AID 1099); conditions: small-molecule microarray, higher = more signal;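 note: score merges 667nm spot fluorescence with signal to noise across triplicate slides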
[3] = probe aCHRDL2 binding to arrayed compounds – biochemical, biotinylated probe, 635/667 nm fluorescence, primary screen (AID 1100); conditions: small-molecule microarray, higher = more signal
[4] = change in splice reporter luminescence, either direction, cell-based, HEK293, spliceosome inhibition project, primary screen (AID 1101); conditions: HEK293 splicing luciferase reporter, 24 h, higher = more signal, called active from +8 up or from −8 down;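 note: HEK293 cells carrying a splicing-competent luciferase reporter gene; test concentration not given here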
[5] = biological target: Fibroblast growth factor 10 (Homo sapiens) (UniProt O15520); test: compounds binding fibroblast growth factor 10 – biochemical, small-molecule microarray, 635 nm fluorescence, primary screen (AID 1102); conditions: FGF10 binding, fluorescence 635 nm, higher = more signal
Fibroblast growth factor 10 (Homo sapiens), sequence (O15520 whole entry, looked up): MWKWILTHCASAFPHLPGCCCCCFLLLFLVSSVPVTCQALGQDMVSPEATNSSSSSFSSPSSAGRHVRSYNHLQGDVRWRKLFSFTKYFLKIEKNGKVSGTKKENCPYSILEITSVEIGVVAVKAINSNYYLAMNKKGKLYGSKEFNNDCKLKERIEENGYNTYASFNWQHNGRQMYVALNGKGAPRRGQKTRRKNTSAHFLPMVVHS

[6] = test system: glycogen synthase kinase-3 (GSK3A per assay name; protocol says GSK3B); test: compounds binding glycogen synthase kinase-3 – biochemical, small-molecule microarray, 635 nm fluorescence, GSK3A, primary screen (AID 1103); conditions: fluorescence 635 nm, higher = more signal; note: the record names both GSK3A and GSK3B
[7] = biological target: Epidermal growth factor receptor (Homo sapiens) (UniProt P00533); test: compounds binding epidermal growth factor receptor – biochemical, small-molecule microarray, 635 nm fluorescence, primary screen (AID 1104); conditions: EGFR binding, higher = more signal;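 note: score merges 667 nm emission intensity with spot signal to noise over triplicate slides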
Epidermal growth factor receptor (Homo sapiens), sequence (P00533 whole entry, looked up): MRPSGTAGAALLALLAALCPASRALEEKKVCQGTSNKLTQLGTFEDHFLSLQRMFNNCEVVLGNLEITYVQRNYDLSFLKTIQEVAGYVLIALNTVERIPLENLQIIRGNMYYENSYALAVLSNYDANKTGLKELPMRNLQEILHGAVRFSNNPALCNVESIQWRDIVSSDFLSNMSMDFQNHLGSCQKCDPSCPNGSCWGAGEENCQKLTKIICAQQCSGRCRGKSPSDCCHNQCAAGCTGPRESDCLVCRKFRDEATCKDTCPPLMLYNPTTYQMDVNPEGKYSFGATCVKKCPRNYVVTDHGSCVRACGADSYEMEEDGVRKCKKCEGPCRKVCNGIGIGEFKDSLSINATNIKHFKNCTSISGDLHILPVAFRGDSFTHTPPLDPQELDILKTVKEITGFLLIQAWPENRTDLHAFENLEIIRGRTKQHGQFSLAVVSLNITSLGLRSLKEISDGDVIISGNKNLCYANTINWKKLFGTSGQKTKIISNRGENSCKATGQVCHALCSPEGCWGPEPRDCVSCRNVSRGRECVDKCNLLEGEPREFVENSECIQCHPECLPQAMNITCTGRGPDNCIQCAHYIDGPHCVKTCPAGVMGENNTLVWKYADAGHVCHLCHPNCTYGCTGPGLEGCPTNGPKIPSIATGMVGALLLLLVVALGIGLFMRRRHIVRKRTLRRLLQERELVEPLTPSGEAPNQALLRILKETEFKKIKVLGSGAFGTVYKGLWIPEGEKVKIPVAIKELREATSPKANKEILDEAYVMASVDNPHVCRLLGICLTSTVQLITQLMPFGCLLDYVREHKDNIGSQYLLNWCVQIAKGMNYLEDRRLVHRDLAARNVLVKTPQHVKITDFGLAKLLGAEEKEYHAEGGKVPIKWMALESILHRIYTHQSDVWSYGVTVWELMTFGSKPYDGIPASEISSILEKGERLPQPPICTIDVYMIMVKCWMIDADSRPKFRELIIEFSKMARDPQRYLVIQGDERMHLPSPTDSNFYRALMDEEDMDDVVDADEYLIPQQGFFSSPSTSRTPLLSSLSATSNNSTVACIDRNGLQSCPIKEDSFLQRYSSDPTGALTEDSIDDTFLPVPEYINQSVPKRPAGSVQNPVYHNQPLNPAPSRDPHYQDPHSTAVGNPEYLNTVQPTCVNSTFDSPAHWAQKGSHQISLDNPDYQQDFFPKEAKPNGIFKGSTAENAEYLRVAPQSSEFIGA

[8] = biological target: Follistatin-related protein 3 (Homo sapiens) (UniProt O95633); test: compounds binding follistatin-related protein 3 – biochemical, small-molecule microarray, 635 nm fluorescence, primary screen (AID 1105); conditions: FSTL3 binding, higher = more signal;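 note: score merges emission near 667 nm and signal to noise per printed spot across three slides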
Follistatin-related protein 3 (Homo sapiens), sequence (O95633 whole entry, looked up): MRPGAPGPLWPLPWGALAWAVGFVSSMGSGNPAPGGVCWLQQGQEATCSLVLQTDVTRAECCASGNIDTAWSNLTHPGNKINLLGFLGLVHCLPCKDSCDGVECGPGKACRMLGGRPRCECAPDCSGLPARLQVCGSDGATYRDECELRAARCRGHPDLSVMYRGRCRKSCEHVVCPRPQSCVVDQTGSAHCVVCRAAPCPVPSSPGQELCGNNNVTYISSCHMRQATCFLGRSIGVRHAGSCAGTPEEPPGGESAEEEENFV

[9] = biological target: Dickkopf-related protein 1 (Homo sapiens) (UniProt O94907); test: small molecules binding DKK1 protein – biochemical, small-molecule microarray, 635 nm fluorescence scan, primary screen (AID 1106); conditions: higher = more signal;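 note: score merges emission near 667 nm with signal to noise over three replicate slides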
Dickkopf-related protein 1 (Homo sapiens), sequence (O94907 whole entry, looked up): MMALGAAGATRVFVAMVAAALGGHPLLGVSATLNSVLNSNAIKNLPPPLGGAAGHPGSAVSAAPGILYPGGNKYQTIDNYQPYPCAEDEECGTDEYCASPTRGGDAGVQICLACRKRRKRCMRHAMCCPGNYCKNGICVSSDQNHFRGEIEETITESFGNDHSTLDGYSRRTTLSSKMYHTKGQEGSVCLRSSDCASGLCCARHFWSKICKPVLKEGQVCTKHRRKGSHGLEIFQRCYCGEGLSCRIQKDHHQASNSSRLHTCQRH

[10] = test system: Inhibin beta A chain (activin A); test: small molecules binding activin A – biochemical, small-molecule microarray, 635 nm fluorescence scan, primary screen (AID 1107); conditions: INHBA, higher = more signal;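 note: mouse activin A protein probed at 4.33 µg/mL on printed slides; score merges bound-protein fluorescence near 667 nm with spot signal-to-noise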
[11] = test system: Human papillomavirus type 1a protein E7 (residues 44-93); test: small molecules binding HPV E7 44-93 – biochemical, small-molecule microarray, residues 44-93, 635 nm fluorescence, primary screen (AID 1108); conditions: fluorescence 635 nm, higher = more signal;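 note: E7 fragment applied at 1 µg/mL in TBST for 1 h at 4 C; score combines spot fluorescence with its signal to noise ratio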
[12] = hepatitis C replication reporter changes, two-sided – Huh7 cells, luciferase reporter, HCV replication inhibitor project, primary screen (AID 1109); conditions: Huh7 HCV replicon luciferase reporter, 48 h; higher = more signal;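 note: huh7 hepatoma cells harbouring a luciferase neomycin HCV replicon reporter; luciferase luminescence as measure of HCV replicon replication; test concentration not given here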
[13] = biological target: Left-right determination factor 2 (Homo sapiens) (UniProt O00292); test: small molecules binding LEFTY2 protein – biochemical, small-molecule microarray, 635 nm fluorescence scan, primary screen (AID 1110); conditions: higher = more signal
Left-right determination factor 2 (Homo sapiens), sequence (O00292 whole entry, looked up): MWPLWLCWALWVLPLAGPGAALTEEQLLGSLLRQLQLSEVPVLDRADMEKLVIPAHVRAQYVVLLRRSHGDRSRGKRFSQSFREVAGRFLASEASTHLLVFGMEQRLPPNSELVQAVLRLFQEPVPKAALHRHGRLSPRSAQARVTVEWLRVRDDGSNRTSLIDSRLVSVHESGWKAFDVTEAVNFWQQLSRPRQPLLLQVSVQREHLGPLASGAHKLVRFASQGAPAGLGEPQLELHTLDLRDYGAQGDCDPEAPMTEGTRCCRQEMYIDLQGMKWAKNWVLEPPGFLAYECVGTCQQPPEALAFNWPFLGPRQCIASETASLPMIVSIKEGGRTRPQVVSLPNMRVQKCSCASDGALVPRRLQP

[14] = biological target: Calmodulin-1 (Homo sapiens) (UniProt P0DP23); test: small molecules binding calmodulin-1 with EGTA – biochemical, small-molecule microarray, Cy5-labelled CALM1, profiling panel (AID 1111); conditions: Cy5-CALM1 binding fluorescence, higher = more signal;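 note: labelled calmodulin applied in Tris saline Tween buffer holding calcium plus EGTA and DTT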
[15] = biological target: Calmodulin-1 (Homo sapiens) (UniProt P0DP23); test: small molecules binding Ca-loaded calmodulin-1 – biochemical, small-molecule microarray, Cy5-labelled CALM1, plus calcium, artefact control for SMM control-protein annotation, profiling panel (AID 1112); conditions: Cy5-CALM1 binding fluorescence, higher = more signal;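 note: score merges spot fluorescence with signal to noise from triplicate slides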
[16] = probe aWnt5a binding to arrayed compounds – biochemical, biotinylated probe, 635/667 nm fluorescence, primary screen (AID 1113); conditions: small-molecule microarray, higher = more signal;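 note: score merges 667 nm fluorescence intensity with signal-to-noise per printed feature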
[17] = probe aShh binding to arrayed compounds – biochemical, biotinylated probe, 635/667 nm fluorescence, primary screen (AID 1114); conditions: small-molecule microarray, higher = more signal;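 note: probe is biotin-labelled aShh protein from a stem cell growth factor screen; measures binding of labelled protein to compounds printed on the slide; score merges feature fluorescence at 667 nm with signal-to-noise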
[18] = probe aNog binding to arrayed compounds – biochemical, biotinylated probe, 635/667 nm fluorescence, primary screen (AID 1115); conditions: small-molecule microarray, higher = more signal;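 note: probe is biotinylated aNog protein used at 0.15 µg/mL for 1 h at 4 C; z-score combines 667 nm fluorescence of each spot with its signal to noise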
[19] = biological target: Torsin-1A-interacting protein 1 (Homo sapiens) (UniProt Q5JTV8); test: compound microarray binding of lysate hLAP1 – cell lysate, small-molecule microarray, COS7 lysate, 635/667 nm fluorescence, primary screen (AID 1116); conditions: 635 nm fluorescence, higher = more signal
Torsin-1A-interacting protein 1 (Homo sapiens), sequence (Q5JTV8 whole entry, looked up): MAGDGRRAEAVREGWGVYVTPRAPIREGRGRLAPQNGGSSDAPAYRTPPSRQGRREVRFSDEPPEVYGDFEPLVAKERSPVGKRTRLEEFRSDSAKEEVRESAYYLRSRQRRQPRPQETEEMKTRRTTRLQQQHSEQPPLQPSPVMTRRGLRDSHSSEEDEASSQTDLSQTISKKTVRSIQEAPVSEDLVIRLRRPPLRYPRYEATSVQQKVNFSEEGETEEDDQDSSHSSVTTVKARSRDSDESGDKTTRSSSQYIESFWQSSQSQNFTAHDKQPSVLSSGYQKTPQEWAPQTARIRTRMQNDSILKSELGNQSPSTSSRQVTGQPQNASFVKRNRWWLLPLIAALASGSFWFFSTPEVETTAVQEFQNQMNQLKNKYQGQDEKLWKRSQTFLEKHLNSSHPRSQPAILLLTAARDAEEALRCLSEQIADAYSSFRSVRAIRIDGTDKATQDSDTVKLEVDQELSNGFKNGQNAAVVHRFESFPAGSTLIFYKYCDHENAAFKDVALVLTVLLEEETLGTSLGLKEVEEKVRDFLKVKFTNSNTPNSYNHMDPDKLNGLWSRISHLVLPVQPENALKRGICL

[20] = biological target: Alpha-bungarotoxin (Bungarus multicinctus) (UniProt P60615); test: compounds binding labelled alpha-BTX control protein – biochemical, small-molecule microarray, Alexa647 label, 635/667 nm fluorescence, artefact control for SMM control protein annotation, profiling panel (AID 1117); conditions: alpha-BTX-A647 binding fluorescence, higher = more signal
Alpha-bungarotoxin (Bungarus multicinctus), sequence (P60615 whole entry, looked up): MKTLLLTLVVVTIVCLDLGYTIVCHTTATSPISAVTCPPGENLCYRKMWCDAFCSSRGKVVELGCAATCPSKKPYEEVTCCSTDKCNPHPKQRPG

Compound	composite z-score [1]	composite z-score [2]	composite z-score [3]	z-score [4]	composite z-score [5]	composite z-score [6]	composite z-score [7]	composite z-score [8]	composite z-score [9]	composite z-score [10]	composite z-score [11]	z-score [12]	composite z-score [13]	composite z-score [14]	composite z-score [15]	composite z-score [16]	composite z-score [17]	composite z-score [18]	composite z-score [19]	composite z-score [20]
[N-]=[N+]=Nc1ccccc1C[C@]1(C(=O)NCc2ccccc2)N=C(c2ccc(OCCCO)cc2)O[C@H]1c1ccccc1	1.13	0.966	1.01	0.843 (inactive)	1.09	-0.235	-0.269	0.461	-0.684	0.784	1.08	-1.58	-0.397	2.03	0.848	0.0357	0.28	1.85	1.39	1.77
NCCCCCCNC(=O)[C@@H]1C[C@@H]2C(=O)N3CCC[C@H]3C(=O)N2[C@@H]1c1ccc(O)cc1	1.27	0.0265	0.0978	0.364 (inactive)	1.01	1.3	0.235	0.318	1.02	0.123	1.31	0.808	1.31	0.718	0.683	0.0049	0.0328	-0.157	0.557	0.705
COCCCNC(=O)[C@]1(CCC(=O)OC(C)(C)C)N=C(c2ccc(OCCCO)cc2)O[C@@H]1c1ccccc1	1.31	1.33	0.701	-0.307 (inactive)	0.417	1.28	-0.301	-0.47	-0.261	-0.497	1.49	-0.151	-0.737	1.59	1	-0.0203	-0.0248	-0.0076	1.49	1.6
COCCOC(=O)N1C(=O)[C@@]2(c3ccccc31)[C@H](C(=O)N1CCN(c3ncccn3)CC1)[C@H]1C(=O)O[C@H](c3ccccc3)[C@H](c3ccccc3)N1[C@@H]2c1ccc(OCCO)cc1	1.02	0.657	0.422	-0.471 (inactive)	1.24	0.402	1	1.03	0.286	0.252	1.41	-1.42	0.708	0.89	0.316	-0.0944	0.0639	0.612	1.03	1.11
C=CC[C@@H](OC(=O)Nc1ccc(OC)cc1)c1ccc(OCCO)cc1	0.468	-0.211	0.979	-0.694 (inactive)	-1.77	-0.711	-1.99	-0.993	-2.37	-2.6	-1.65	1.51	-1.8	-1.4	-0.819	-0.224	0.0723	-0.364	-0.326	-0.809
CC(CO)N1C(=O)[C@@H]2C3C(=O)OCCC/C=C\[C@H]3OC23C=CCN(Cn2nnc4ccccc42)C(=O)[C@@H]13 (stereo not given in full)	1.82	-0.0595	-0.102	-0.411 (inactive)	-0.134	-0.527	-0.718	-0.474	-0.361	0.339	-1.01	-0.456	-0.214	-0.45	-0.205	-0.152	-0.0553	-0.196	-0.718	-0.559
CC(C)C[C@@H]1NC(=O)[C@H]2C[C@@H](C(=O)NCCCCCC[N+](C)(C)C)[C@@H](c3cccc(OCCO)c3)N2C1=O	1.14	-0.231	-0.0365	-0.713 (inactive)	0.293	0.661	0.109	0.504	0.438	0.682	-0.209	1.79	0.538	-0.432	-0.738	-0.152	-0.0035	-0.378	0.501	0.0962
C=CCOC(=O)[C@@H]1[C@H]2C(=O)O[C@H](c3ccccc3)[C@H](c3ccccc3)N2[C@H](c2ccc(OCCOC(=O)[C@H]3C[C@H]4C(=O)N[C@@H](CC(C)C)C(=O)N4[C@H]3c3ccc(O)cc3)cc2)[C@@]12C(=O)Nc1ccc(I)cc12	1.25	0.198	-0.093	0.242 (inactive)	1.4	1.32	1.08	1.51	0.931	0.463	0.719	-0.866	0.808	0.0847	-0.481	-0.0478	0.235	0.135	0.859	2
[N-]=[N+]=Nc1ccccc1[C@H]1OC(c2ccc(OCCCO)cc2)=N[C@@]1(CCS(=O)(=O)c1ccccc1)C(=O)N1CCCCC1	1.37	1.27	1.27	-1.21 (inactive)	0.354	0.797	0.0374	0.801	-0.44	1.38	1.44	-1.05	-0.149	1.48	0.956	-0.0165	0.184	0.0127	1.27	2.21
COc1ccc([Si](C)(C)[C@@H]2[C@@H](CC(=O)N3CCC[C@H]3CO)O[C@]3(C(=O)N(Cc4ccc(N5C(=O)c6cccc7cccc5c67)cc4)c4ccccc43)[C@H]2C)cc1	1.56	-0.184	-0.2	-1.11 (inactive)	1.38	1.29	0.564	1.06	0.587	0.231	1.45	-2.25	0.515	0.692	-0.292	-0.0437	0.14	-0.37	1.44	1.82
CN1C(=O)C2C=CC(C(O)C3CCCCC3)N(N3CCCCC3)C2C1=O (stereo not given)	1.15	0.429	0.833	1.77 (inactive)	1.06	0.675	0.442	1.45	0.379	0.776	1.47	-0.306	0.194	0.407	-0.331	0.164	0.109	1.31	1.4	1.66
